Screens (PubChem BioAssay)
Shown are actives, neighbours in structure and some others; about 1.4% of the full set was active somewhere.
AID504770: growth inhibitors of E. coli YBA685 in a screen for V. cholerae RctB (chromosome II replication) inhibitors; E. coli YBA685 rctB-dependent plasmid, OD600 growth, 3 h; stronger effect = lower value; z-score (no concentration beside the values); 130,000 tested, 0.27% active; AID 504770; in the data active = z-score below about -2, passing the limit was not always enough
Mtb MenB inh: Mtb MenB enzyme inhibition. 100,000 tested, 0.43% active. inhibition, % (test concentration not listed). MenB enzyme assay, absorbance read-out. AID 540299. P9WNP5; in the data active = inhibition above about 21%, passing the limit was not always enough
PV pol inh: inhibitors of poliovirus RNA polymerase binding and polymerization. AID 588519. 150,000 tested, 0.66% active. poliovirus polymerase elongation, fluorescence polarization; stronger effect = lower value. % elongation, % (compound at 16.7 µg/mL); in the data active = % elongation below about 90%
Target sequence (P03300 1749-2209 limits assumed): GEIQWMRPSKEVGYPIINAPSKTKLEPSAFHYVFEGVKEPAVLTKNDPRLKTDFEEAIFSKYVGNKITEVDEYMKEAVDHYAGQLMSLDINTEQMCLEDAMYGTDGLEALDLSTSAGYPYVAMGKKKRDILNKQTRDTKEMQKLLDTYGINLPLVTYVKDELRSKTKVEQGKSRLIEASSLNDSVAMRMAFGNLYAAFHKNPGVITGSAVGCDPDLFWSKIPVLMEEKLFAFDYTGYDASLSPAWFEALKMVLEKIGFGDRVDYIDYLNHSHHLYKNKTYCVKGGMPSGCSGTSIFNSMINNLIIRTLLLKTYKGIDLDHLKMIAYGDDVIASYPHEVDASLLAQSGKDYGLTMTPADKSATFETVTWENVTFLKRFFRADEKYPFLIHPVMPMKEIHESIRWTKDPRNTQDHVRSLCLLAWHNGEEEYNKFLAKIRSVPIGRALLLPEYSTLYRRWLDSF
Mtb MbtI inh: MbtI salicylate synthase inhibition; P9WFX0; purified MbtI enzyme, fluorescence intensity read-out; inhibition, % (concentration not given with the values); 100,000 tested, 0.89% active; in the data active = inhibition mostly above about 56%, no sharp cut-off; inactive = mostly below about 77%
The depositor's hits bear a star.

O=C(Cn1nnc(-c2ccncc2)n1)N(C1CCCCC1)C1CCCCC1 was read as AID504770 -1.05, Mtb MenB inh active, PV pol inh 104.0 and Mtb MbtI inh -0.2.
For CC(C)S(=O)(=O)C1=NSC2=NC(=O)/C(=C\c3ccco3)C(=N)N21 the results were AID504770 0, Mtb MenB inh -63.3, PV pol inh 79.0* and Mtb MbtI inh 15.4.
CC(=S)Nc1ccc2c(c1)OCO2 was read as AID504770 -0.15, Mtb MenB inh -15.4, PV pol inh 72.0* and Mtb MbtI inh 72.7*.
`O=C1NCC(O)=C1/C=N/Nc1ccccc1` gave AID504770 -3.95*, Mtb MenB inh 0.2, PV pol inh 103.0 and Mtb MbtI inh 45.4.
For Cn1/c(=N/NC(=S)NC(=O)C2CC2)sc2ccccc21 the results were AID504770 0.5, Mtb MenB inh -38.3, PV pol inh 105.0 and Mtb MbtI inh 74.0.
`O=C1CSC(=S)N1/N=C/c1cc(Br)cc(Br)c1O` gave AID504770 -0.4, Mtb MenB inh -25.0, PV pol inh 90.0* and Mtb MbtI inh 48.6.
`COc1cc(Cl)c(C)cc1NC(=S)N(Cc1ccccc1C)CC1CCC(C(=O)O)CC1` (stereo unspecified) gave AID504770 -0.2, Mtb MenB inh -11.5, PV pol inh 98.0 and Mtb MbtI inh 52.5*.
For CC(=O)c1ccc(NC(=O)C2=CC(c3cccs3)=NS(=O)(=O)N2C)cc1 the results were PV pol inh -12.0*.
Screening CCC(=O)C1(Sc2nc3ccccc3[nH]2)CC(C)(C)OC1=O (stereo unspecified) returned AID504770 -0.4, Mtb MenB inh -9.6, PV pol inh 102.0 and Mtb MbtI inh 102.3*.
For Cc1ccc(C(=O)Nc2ccccc2C)cc1 the results were AID504770 -0.65, Mtb MenB inh 11.4, PV pol inh 100.0 and Mtb MbtI inh 5.3.
Cc1c(C)c2c(=O)n(-c3ccccc3)[nH]c2[nH]c1=O was read as AID504770 1.35 and Mtb MbtI inh 65.8*.
For CCOC(=O)c1sc(S(C)=O)c2c1CCCC2=O (stereo unspecified) the results were AID504770 -0.25, Mtb MenB inh 18.9, PV pol inh 98.0 and Mtb MbtI inh 63.3*.
`NNC(=O)c1cc2ccccc2[nH]1` gave AID504770 -0.35, Mtb MenB inh 4.1, PV pol inh 100.0 and Mtb MbtI inh 15.9.
Screening N#CC1=C(N)SC(N)=C(C#N)C1c1ccc(O)cc1 returned AID504770 -2.15, Mtb MenB inh -174.1, PV pol inh 92.0 and Mtb MbtI inh 83.3*.
For COc1cccc(OCC2COS(=O)O2)c1 (stereo unspecified) the results were AID504770 -0.9, Mtb MenB inh -43.2, PV pol inh 85.0* and Mtb MbtI inh -0.5.
For CCN(CC)C(=O)Oc1cc(COC)nc(-c2ccccc2)n1 the results were AID504770 -3*.
COc1ccc(CCN=C=S)cc1 was read as AID504770 -1.55, Mtb MenB inh -68.4, PV pol inh 77.0* and Mtb MbtI inh 96.3*.
For CC(Sc1ncnc2sc3c(c12)CCCC3)C(=O)O (stereo unspecified) the results were AID504770 -3.4*, Mtb MenB inh -1.6 and PV pol inh 100.0.
Screening Cc1ccc(Cl)cc1NC(=O)Cn1c(=O)c(CNc2ccccc2)cc2cc3c(cc21)OCCO3 returned PV pol inh 102.0.
For CN(C)[C@@H]1C(=O)C(C(=O)NCN2CCCC2)=C(O)[C@@]2(O)C(=O)C3=C(O)c4c(O)cccc4[C@@](C)(O)C3CC12 (stereo partly specified) the results were Mtb MenB inh -3.6, PV pol inh 96.0 and Mtb MbtI inh -10.2.
Screening C=CCc1cccc(/C=N/n2c(-c3ccccc3C)n[nH]c2=S)c1O returned AID504770 2.6, Mtb MenB inh -58.6, PV pol inh 98.0 and Mtb MbtI inh 12.7.
O=C(COc1ccc(Cl)cc1)OCc1ccc(Br)cc1 was read as AID504770 0.9, PV pol inh 99.0 and Mtb MbtI inh -8.9.
For S=C=NCCc1ccccc1 the results were AID504770 -0.9, Mtb MenB inh -23.2, PV pol inh 89.0* and Mtb MbtI inh 65.0*.
CC(C)Cn1cc(NC(=O)NCc2ccc(Cl)cc2)c2ccccc2c1=O was read as PV pol inh 106.0.
For O=C(c1cccs1)c1cn(CCOc2ccccc2)c2ccccc12 the results were AID504770 1.55, Mtb MenB inh -27.2, PV pol inh 102.0 and Mtb MbtI inh -1.3.
Screening CCOC(=O)c1c(Cn2nnc3ccccc32)nc2ccccc2c1C returned AID504770 -0.4, Mtb MenB inh -8.5, PV pol inh 102.0 and Mtb MbtI inh -2.8.
For O=S1(=O)CCN(Cc2cccc(C(F)(F)F)c2)CC1 the results were AID504770 -2.7*.
COc1ccc(NC(=O)Cn2cc(C#N)c3ccccc32)cc1 was read as AID504770 0.15, Mtb MenB inh -0.7, PV pol inh 99.0 and Mtb MbtI inh -10.8.
For CCCCN1COc2c(cc(Cl)c3cccnc23)C1 the results were AID504770 -5.8*, Mtb MenB inh -9.5, PV pol inh 101.0 and Mtb MbtI inh -119.5.
`NC(=O)c1c(NC(=O)c2cc(-c3ccc(F)cc3)on2)sc2c1CCCC2` gave PV pol inh 76.0*.
O=C(Nc1cccc(F)c1)[C@H](CSCc1ccccc1)N1Cc2ccccc2C1=O was read as PV pol inh 84.0*.
Screening Fc1ccccc1C=Nc1cccc2ccccc12 returned AID504770 -0.45, Mtb MenB inh -38.2, PV pol inh 102.0 and Mtb MbtI inh 111.7.
CCc1cc2c(=O)n(Cc3ccco3)c(SCC(=O)NC3CCCC3)nc2s1 was read as AID504770 -0.5, Mtb MenB inh 8.9, PV pol inh 102.0 and Mtb MbtI inh 0.0.
`C=CCc1cccc(C=Nc2ccc(Br)cc2)c1O` gave AID504770 -1.35.
NC(=S)NNc1ccc(S(N)(=O)=O)cc1 was read as AID504770 -0.5, Mtb MenB inh 3.4, PV pol inh 101.0 and Mtb MbtI inh 51.5*.
For Cc1cc(Br)cc(C)c1OCCCN(C)C the results were AID504770 0.5, Mtb MenB inh -1.1, PV pol inh 88.0* and Mtb MbtI inh -4.1.
N=C(N)SCC(=O)Nc1ccccc1 was read as AID504770 -0.4, Mtb MenB inh 22.7*, PV pol inh 100.0 and Mtb MbtI inh 3.8.
Screening COc1cccc(N2C(=O)CC(n3nc(Nc4cccc(C)c4)sc3=S)C2=O)c1 (stereo unspecified) returned AID504770 1.25, Mtb MenB inh -0.1, PV pol inh 101.0 and Mtb MbtI inh 98.8*.
For CCOc1ccc(C(=O)NC(C(=O)Nc2ccc(S(=O)(=O)N(C)C)cc2)C(C)C)cc1 (stereo unspecified) the results were AID504770 -5*, Mtb MenB inh -29.3, PV pol inh 102.0 and Mtb MbtI inh 3.6.
For CCCCNC(=O)CN1CCN(Cc2cccc(OCC)c2OC)CC1 the results were AID504770 0.35, Mtb MenB inh 7.1, PV pol inh 88.0* and Mtb MbtI inh -6.0.
`NS(=O)(=O)c1ccc(NC(=O)COC(=O)CN2C(=O)CCC2=O)cc1` gave AID504770 -0.8 and Mtb MbtI inh -17.2.
